Assay results taken from ChEMBL document CHEMBL4513216, “Probing the Open Global Health Chemical Diversity Library for Multistage-Active Starting Points for Next-Generation Antimalarials” (ACS Infect Dis, 2020).
Screen size: about 69,000 compounds; about 8,600 (12%) showed an effect of 50% or more. What follows is part of a selection rich in strong results, with near analogues and random picks from the rest.

tested on: Plasmodium berghei; assay: Screen against P. berghei liver stage (PbLuc), transformed with Luciferase, at 10uM; format: functional, HepG2; settings: tested at 10 uM

| SMILES | INHIBITION [%] |
| --- | --- |
| COc1cc(CN2CC[C@@H](N3CCCCCC3)[C@H](O)C2)cc(Cl)c1OC | 1.56 |
| Cc1cccnc1NC(=O)c1ccc(-n2ncc(C#N)c2N)cc1 | 25.6 |
| Cc1c(C(=O)N2CCC2)nnn1-c1ccc2ncccc2c1 | -24.8 |
| CCCn1nc2c(cc1=O)CN(Cc1nc(-c3ccco3)no1)CC2 | 20.8 |
| CN(C(=O)CN1CCCC1Cc1ccccc1)c1ccccc1 (stereo unspecified) | 68 |
| O=C(c1nn(-c2ccccc2F)cc1O)N1CCCSCC1 | -21.7 |
| COc1ccc(-c2cc(C3CCNCC3)nc(C)n2)cc1 | -29.9 |
| CNC(=O)[C@@H]1C[C@@H](N)CN1c1nnc(-c2ccccc2)s1 | 74.9 |
| CCn1cnnc1CNC(=O)N1CCN(c2nc(C)c(C)s2)CC1 | 60.5 |
| COc1cccc(N2CCN(Cc3ccc4[nH]ccc4c3)CC2=O)c1 | 10.2 |
| Cc1ccn(-c2ccnc(N3CCC(N4CCCCC4)CC3)n2)n1 | -13 |
| CC(C)c1nc(CN2CCN(CC(O)c3ccccc3)CC2)no1 (stereo unspecified) | 21.5 |
| CC(Cc1cccc(Cl)c1)NC(=O)NCc1ncnn1C (stereo unspecified) | 64.3 |
| CCN(Cc1cccc(F)c1)Cn1nc(C)c2c(C)onc2c1=O | 11.4 |
| Cc1nc(C2CCCN2CCCS(=O)(=O)N(C)C)no1 (stereo unspecified) | 54.3 |
| Fc1ccc(CN2CCCC(c3nnc(-c4cnccn4)o3)C2)cc1F (stereo unspecified) | 58.6 |
| CCc1cc(O)nc(C2CCCN2C(=O)c2cc(CC)on2)n1 (stereo unspecified) | 51.5 |
| CN(Cc1cccc(OC(F)(F)F)c1)C(=O)c1cnsn1 | 68.6 |
| COc1ccc(CNC(C)c2cnc3cc(C)nn3c2C)cc1 (stereo unspecified) | 28.4 |
| CC(=O)Nc1nc(C(=O)N2CCCCC2Cn2cccn2)cs1 (stereo unspecified) | -27.8 |
| Cc1noc(C)c1-c1nc(C2CCCN(C(=O)C(C)C)C2)ccc1CO (stereo unspecified) | 48.1 |
| CCOC1COC2(CCN(c3cccc(C)n3)CC2)C1 (stereo unspecified) | 16.6 |
| CC(C)c1sc(Cl)nc1C(=O)NCc1ccncc1 | -23 |
| COc1cccn(CC(=O)N2CCCC3(CCCO3)CC2)c1=O (stereo unspecified) | -2.61 |

| SMILES | INHIBITION [%] |
| --- | --- |
| CCc1cnc(CN2CCC(N(Cc3noc(CC)n3)C(C)=O)C2)o1 (stereo unspecified) | -15.5 |
| COCCNC(=O)CCN1C(=O)CC2(CCCC2)C1=O | 29 |
| Cc1nn(C)c(N(C)C)c1CNC1CCCCNC1=O (stereo unspecified) | 5.42 |
| CC(=O)N(Cc1noc(C2CC2)n1)C1CCN(Cc2ccccc2)C1 (stereo unspecified) | -6.44 |
| Cc1cc(C(=O)N2CCCC2)ccc1NCC(=O)N1CCCCC1C (stereo unspecified) | 37.3 |
| CCc1cnc(CN2CCC(N(C)Cc3noc(C)n3)C2)o1 (stereo unspecified) | 13.6 |
| Cc1noc(C)c1CNCC1Cn2nncc2CO1 (stereo unspecified) | 40.3 |
| Cc1occc1C(=O)N1CC[C@H]2C[C@@H](c3nnc(C4CC4)o3)O[C@@H]2C1 | 68.4 |
| N#Cc1ccnc(N2CCN(C3CCOC3=O)CC2)c1 (stereo unspecified) | -33.1 |
| Cc1cc(C(=O)N2CCN(CC(O)Cn3cccn3)CC2)c(C)o1 (stereo unspecified) | 29.6 |
| COc1ccc(CN2CCC(O)CC2)c(OC)c1 | 1.81 |
| CC1CCN(c2ccc(NC(=O)CCn3cccn3)cc2)CC1 | 11.3 |
| COc1ccc(-c2cnc(NC(C)=O)[nH]2)cc1 | 56 |
| CC(C)(CNC(=O)c1ccco1)CNC(=O)c1ccco1 | -18.9 |
| O[C@@H]1CC(CNCc2ccccn2)(COc2cccnc2)C[C@@H]1O (stereo partly specified) | -36 |
| Cc1nccn1CCN(C)C(=O)c1cn(CC2CCCCC2)nn1 | 41.8 |
| COc1ccc(Cl)cc1S(=O)(=O)N(C)CC(N)=O | 23.5 |
| Cc1cnn(CCNCc2cc(-c3ccccc3)no2)c1 | 20.4 |
| Cc1ccc(N2CCC3(CCN(Cc4ccccn4)CC3)CC2)nn1 | -42.6 |
| COC[C@]1(O)CCN(C(=O)c2cccc(CN(C)C)c2)CC1(C)C | 54.7 |
| CC(=O)c1cccc(OCCCC(=O)N(C)CC(N)=O)c1 | -25.1 |
| O=C(c1ccccc1F)N1CCOC(c2nc(-c3ncccn3)no2)C1 (stereo unspecified) | 18.9 |
| CCOc1ccc(NC(=O)C2OC(c3cccs3)=NN2C(C)=O)cc1 (stereo unspecified) | 11.5 |
| O=C(c1ccc(-c2cnco2)cc1)N1CCC(Nc2cccnn2)CC1 | -46.2 |

| SMILES | INHIBITION [%] |
| --- | --- |
| COC(=O)c1ccc(CN(C)C(=O)c2cnsn2)cc1 | 64.1 |
| COCCC1COC2(CCN(C(=O)c3cccn3C)CC2)C1 (stereo unspecified) | 20.6 |
| O=C(c1sccc1C1CC1)N1CCN(c2ncccn2)CC1 | 49.1 |
| CC(=O)c1cc2ncc(C(=O)NC3CCCC3)cc2[nH]1 | 8.52 |
| Cc1cc(C)cc(CN2CCN(Cc3ccc4nonc4c3)CC2=O)c1 | 37.6 |
| CC(=O)N1CC(C)CN(Cc2ccon2)c2ccccc21 (stereo unspecified) | 18 |
| CCOC(=O)N1CCC(NC(=O)c2cccc(C3CCCNC3)c2)CC1 (stereo unspecified) | 9.72 |
| N#Cc1cccc(CN2CC[C@@H]3[C@@H]2CC(=O)N3CCN2CCCC2)c1 | 21.8 |
| CCc1ccc(C(=O)N2CCCC(c3nn[nH]n3)C2)cc1 (stereo unspecified) | 67.4 |
| Cc1ccc(O[C@@H]2C[C@H]3CN(C(=O)c4cccnc4)CCN3C2)cc1 | -2.25 |
| O=C1CCC2(CCCN(CCn3cc(Cl)cn3)C2)CN1C1CCCC1 (stereo unspecified) | 31.5 |
| CCCS(=O)(=O)N1CCC2(CC1)CC(N1CCCC1)c1ccccc12 (stereo unspecified) | 71.8 |
| O=c1cc(CNCc2ccc3c(c2)OCO3)nc2ccccn12 | 14.3 |
| CN1CCN(S(=O)(=O)c2cccc(F)c2)Cc2cccnc21 | 65.7 |
| Cc1c(C(C)NCC2CCCC2)cnn1-c1ccc(F)cc1F (stereo unspecified) | 62.9 |
| CN(Cc1ccccc1)S(=O)(=O)N1C[C@@H](C(=O)O)[C@H](C2CC2)C1 | 61.8 |
| Cc1cc(C)n(CC2CCCN2C(=O)c2ccc(NC3CC3)nc2)n1 (stereo unspecified) | -5.07 |
| COc1c(C2CCCN2Cc2nc(-c3ccco3)no2)c(C)nn1C (stereo unspecified) | -21.8 |
| CCO[C@H]1CO[C@@]2(CCN(Cc3ccc4c(c3)OCO4)C2)C1 | -20.8 |
| c1nnc(Nc2cncc(C3CCCN3CC3CC3)n2)s1 (stereo unspecified) | 11.8 |
| CCOCCNC(=O)c1cnc(Sc2nccn2C)c(Cl)c1 | 50.8 |
| CS(=O)(=O)N1CCC2(CC1)CC(CC(=O)NCC1CC1)c1ccccc12 (stereo unspecified) | 3.69 |
| COCCC1(C(=O)O)CCN(c2cc(C)c3ccccc3n2)CC1 | 62.8 |
| Cc1cc(=O)c2ccccc2n1CC1CCN(C(C)C)C1 (stereo unspecified) | 53.9 |

| SMILES | INHIBITION [%] |
| --- | --- |
| COCC(NC(=O)c1ccoc1C)c1cccc(C(F)(F)F)c1 (stereo unspecified) | 17.8 |
| c1ccc(NCc2cn3c(n2)CNCC3)nc1 | 42.6 |
| CC(C)(C)C(=O)N1CCC(c2noc(C3CCC(=O)N3)n2)CC1 (stereo unspecified) | -17.9 |
| Cc1cnc2n(c1=O)CC(C(=O)Nc1ccccc1Cl)CS2 (stereo unspecified) | -17 |
| O=C(NCCc1ccccn1)c1n[nH]c2c1CCC2 | -15.9 |
| CCN(Cc1noc(CC(C)C)n1)Cc1ccccc1C(=O)O | 58.2 |
| CN1CCN(C(=O)c2cncc(CC3CCCN(C)C3)c2)CC1 (stereo unspecified) | 37 |
| Cn1c(Cn2ncc(N3CCCCC3)cc2=O)nc2ccccc21 | 40.3 |
| Cc1ncc(C(=O)N2CCCC(Cc3nccs3)C2)cn1 (stereo unspecified) | 29.3 |
| CCc1nc(C2CCCN(C(=O)c3ccc(F)cc3)C2)no1 (stereo unspecified) | 27.4 |
| Clc1cccc(C[C@@H]2NCCC[C@@H]2Nc2ccccc2)c1 | 86.1 |
| COCCNC(=O)c1nnn(Cc2ccccc2)c1OC | 19.3 |
| CCC(C)Nc1ccc2c(c1)C1(CCOCC1)C(=O)N2c1ccccc1 (stereo unspecified) | 10.5 |
| CC(C)Nc1ncnc2c1CCN(C(=O)CN(C)C)CC2 | 36.9 |
| Cc1nn(C)c2nc(C(C)C)cc(C(=O)Nc3n[nH]c(C4CC4)n3)c12 | 45.3 |
| CCOC(=O)CNC(=O)N1CCN(c2ncccn2)CC1 | 63.5 |
| CCOc1ccccc1C(=O)Nc1cccc(C[S+](C)[O-])c1C (stereo unspecified) | 16.645 |
| CC(=O)N1CCOC(c2cncc(CCC(=O)N(C)C)n2)C1 (stereo unspecified) | -6.73 |
| CCC1CCC(CNC(=O)c2c[nH]c(=O)c(Cl)c2)CC1 (stereo unspecified) | 4.35 |
| CNC(=O)C1Cn2ccnc2C2(CCN(C(=O)c3ccoc3C)CC2)O1 (stereo unspecified) | -7.7 |
| COc1cnc(N2C[C@@H](CN3CCOCC3)[C@@H](CO)C2)nc1 | -35 |
| O=C(c1ccc2c(c1)OCO2)N1CCC(Nc2cccnn2)CC1 | 31.9 |
| CCOC[C@]12COC[C@H]1CN(Cc1ccc(F)c(F)c1)C2 | 10.4 |
| Cc1cc(C)n(CCCNC(=O)C2CCCO2)n1 (stereo unspecified) | 6.09 |

| SMILES | INHIBITION [%] |
| --- | --- |
| Cc1nn(C(C)C)c(C)c1NC(=O)c1ccncc1 | 26.8 |
| CCC(=O)N1CCC2(CC1)COc1ccccc1S(=O)(=O)N(C)C2 | -0.182 |
| CNc1cc(C2CCCN(S(=O)(=O)c3cn[nH]c3)C2)ccn1 (stereo unspecified) | 28 |
| CC[C@@H]1N(Cc2ccc(OC)cc2)CCC[C@]12CCC(=O)N2CCOC | -5.31 |
| CN(Cc1cc2cc(F)ccc2[nH]1)C(=O)C1CC(=O)N(C2CCCC2)C1 (stereo unspecified) | 26.5 |
| COc1ccc(C(=O)NC2CC2)c(OC2CCN(CC3CC3)CC2)c1 | 26.7 |
| COc1ccc(C(=O)Nc2cccc(SC)c2)c(OC)n1 | -138 |
| CC1(c2ccc(Br)cc2)CC(=O)N(CCC(N)=O)C1=O (stereo unspecified) | -48.3 |
| COc1cc(C)ccc1C(=O)N1C[C@@H](CN(C)CCO)[C@@H](CO)C1 | -1.38 |
| CN(C)C(C(=O)N1CCN(CCn2cccc2)CC1)c1cccc(F)c1 (stereo unspecified) | 44.7 |
| N#Cc1cc(F)ccc1CN1CCCCC1Cn1cccn1 (stereo unspecified) | 5.03 |
| CN1CCC(c2nnc(CN3CCCCC3)n2C)CC1 | 25.4 |
| Cc1ccccc1C1(CNc2nnc(C)c(C)c2C#N)CCOCC1 | 17.4 |
| O=C1NCC2(CCN(C(=O)c3ccc4c(c3)CCCO4)CC2)O1 | 70.4 |
| CC(Cn1cccn1)NC(=O)NCc1cccnc1OC1CCCC1 (stereo unspecified) | -21.7 |
| CN(Cc1ccco1)C(=O)CN1CCCCC1Cn1cncn1 (stereo unspecified) | 7.67 |
| Cc1nc(COC[C@H]2CC[C@H]3NCC[C@H]3O2)cs1 | 51.2 |
| O=C(c1c[nH]c(=O)cn1)N1C[C@H]2CC[C@@H](C1)N(Cc1ccccc1)C2 | 17.2 |
| Cc1oncc1C(=O)N1CCC2(CCN(Cc3cccnc3)C2=O)C1 (stereo unspecified) | 5.41 |
| CSc1nnc(C2CCN(C(=O)N3CCCC3)CC2)n1C(C)C | 20.09 |
